Reference: PubChem BioAssay (NCATS)
Records with an inconclusive call do not appear. Activity calls are given as the source filed them. Unless noted, calls come from the whole dose curve; as a rule, active = well fitted curve in either direction with a large enough effect (not every such curve was filed as active); inconclusive = small, poorly fitted or top-dose-only effect, or another doubt; inactive = flat fitted curve, though single readings scatter.

Experiments:
[1] = AP1 Signaling Pathway (AID 357); conditions: ME-180 AP-1-bla reporter, EGF-induced, beta-lactamase ratio, 5 h; at 17.2 µM (top of the series) unless noted;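 note: ME-180 reporter cells stimulated with EGF at its EC50 level; % is set by controls: 0 for no effect and ±100 for the full control effect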
Outline: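 Cells are seeded overnight, exposed to compound titrations and an EC50 level of EGF for 5 hours at 37 °C, then loaded with CCF4 dye for 2.5 hours. Beta-lactamase activity under the AP-1 element is read as a blue/green ratio.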

[2] = NFAT Signaling Pathway (AID 444); conditions: Jurkat NFAT-bla M1, carbachol, beta-lactamase ratio, 5 h; at 17.2 µM (top of the series) unless noted;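 note: carbachol stimulus at about its EC50 of 1 µM final; % is set by controls: 0 for no effect and ±100 for the full control effect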
Outline: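 Jurkat cells with NFAT-driven β-lactamase reporter and co-expressed M1 receptor, stimulated with carbachol (final 1 uM, ~EC50), compound titration, 5 h at 37 °C. CCF4 loaded 1 h at RT; 460/530 nm ratio gave %activity and AC50.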

[3] = Stat Signaling Pathway (AID 446); conditions: ME-180 SIE beta-lactamase reporter, IL-6 stimulated, 5 h; at 17.2 µM (top of the series) unless noted;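 note: ME-180 cervical cancer cells given 40 pM IL-6 alongside compound; SIE-controlled beta-lactamase reporter measured as 460/530 nm FRET emission ratio; % is set by controls: 0 for no effect and ±100 for the full control effect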
Outline: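 Screening format detects activators and inhibitors alike: ME-180 SIE-bla cells stimulated at 40 pM IL-6 for 5 hrs with compound, then dual-emission beta-lactamase read at 405 nm excitation.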

[4] = target: Glucocorticoid receptor (Homo sapiens) (UniProt P04150); assay: GR-GFP Redistribution (AID 450;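 active = compounds whose dose series gives a full or clear partial fitted curve of increased nuclear translocation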; note: potency is the fitted concentration of half-maximal effect); conditions: U2OS GR-GFP nuclear translocation, laser cytometry, 2 h; series mostly up to 20.6 µM
Chain of Glucocorticoid receptor (Homo sapiens) (P04150 whole entry, looked up): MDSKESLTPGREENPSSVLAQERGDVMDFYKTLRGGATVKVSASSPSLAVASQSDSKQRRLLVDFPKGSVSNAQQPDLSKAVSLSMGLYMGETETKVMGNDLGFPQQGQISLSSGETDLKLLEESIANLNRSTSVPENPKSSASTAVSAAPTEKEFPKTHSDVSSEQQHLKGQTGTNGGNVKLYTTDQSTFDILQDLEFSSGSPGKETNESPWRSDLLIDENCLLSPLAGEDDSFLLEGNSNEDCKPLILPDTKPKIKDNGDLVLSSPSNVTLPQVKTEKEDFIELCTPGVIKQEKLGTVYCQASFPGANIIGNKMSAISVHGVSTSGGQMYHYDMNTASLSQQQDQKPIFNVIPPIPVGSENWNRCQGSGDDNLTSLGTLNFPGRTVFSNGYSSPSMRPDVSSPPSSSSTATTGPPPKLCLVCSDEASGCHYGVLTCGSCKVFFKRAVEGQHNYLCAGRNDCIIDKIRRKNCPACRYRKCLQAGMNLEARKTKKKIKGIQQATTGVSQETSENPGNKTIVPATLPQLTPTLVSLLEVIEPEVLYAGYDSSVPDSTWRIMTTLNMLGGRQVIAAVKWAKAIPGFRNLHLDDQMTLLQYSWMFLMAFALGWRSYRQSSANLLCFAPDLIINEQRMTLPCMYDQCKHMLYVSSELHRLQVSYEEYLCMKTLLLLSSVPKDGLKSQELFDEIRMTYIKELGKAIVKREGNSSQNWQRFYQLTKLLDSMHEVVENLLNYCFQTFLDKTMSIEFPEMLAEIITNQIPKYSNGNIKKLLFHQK

C=CCN=C(NC#N)SCCc1ccccc1
inactive: activity change, negative = inhibition [1] -4.76% | activity change, negative = inhibition [2] 7.9% | activity, negative = inhibition [3] 5.61% | Potency [4] > 20.6 µM

Cc1occc1C(=O)OCC(=O)Nc1ccc(F)cc1
inactive: activity change, negative = inhibition [1] 17.4% | activity change, negative = inhibition [2] 1.22% | activity, negative = inhibition [3] -3.3% | Potency [4] > 20.6 µM

CC(=O)c1cccc(N=C2NC(=O)C(CO)(CO)S2)c1
inactive: activity change, negative = inhibition [1] 3.54% | activity change, negative = inhibition [2] -3.93% | activity, negative = inhibition [3] 4.42% | Potency [4] > 20.6 µM

CCNC(=O)N(C(=O)NCC)n1c(C)nnc1C
inactive: activity change, negative = inhibition [1] 6.49% | activity change, negative = inhibition [2] -11.9% | activity, negative = inhibition [3] 12.4% | Potency [4] > 20.6 µM

CC1CN(C2CCN(C(=O)COc3ccccc3)CC2)CC(C)O1 (stereo not drawn)
inactive: activity change, negative = inhibition [1] -6.79% | activity change, negative = inhibition [2] -12.5% | activity, negative = inhibition [3] -1.27% | Potency [4] > 20.6 µM

Cc1nnc2n(Cc3ccccc3)c(=O)c3c4c(sc3n12)CN(Cc1ccccc1)CC4
inactive: activity change, negative = inhibition [1] 3.27% | activity change, negative = inhibition [2] -8.71% | activity, negative = inhibition [3] 5.01% | Potency [4] > 20.6 µM

Clc1cccc(-c2nn3c(-c4cccc(Cl)c4)nnc3s2)c1
inactive: activity change, negative = inhibition [1] -10.3% | activity change, negative = inhibition [2] 1.34% | activity, negative = inhibition [3] 2.11% | Potency [4] > 20.6 µM

CCN(CC)CCCN1C(=O)C(=O)/C(=C(/O)c2ccc3c(c2)CC(C)O3)C1c1cccnc1 (stereo not drawn)
inactive: activity change, negative = inhibition [1] 4.22% | activity change, negative = inhibition [2] 11.9% | activity, negative = inhibition [3] 9.37% | Potency [4] > 20.6 µM

COC(=O)Sc1nc(N2CCOCC2)c2c(c1C#N)CC(C)(C)OC2
inactive: activity change, negative = inhibition [1] -17.4% | activity change, negative = inhibition [2] -7.69% | activity, negative = inhibition [3] -18.3% | Potency [4] > 20.6 µM

C=CCn1cnc2c(c1=O)c1nc3ccccc3nc1n2-c1ccc(Cl)cc1
inactive: activity change, negative = inhibition [1] 8.09% | activity change, negative = inhibition [2] -0.571% | activity, negative = inhibition [3] -1.17% | Potency [4] > 20.6 µM

CCC(=O)Nc1nc2ccccc2n1CCN(C)C
inactive: activity change, negative = inhibition [1] 3.29% | activity change, negative = inhibition [2] -7.56% | activity, negative = inhibition [3] 10.7% | Potency [4] > 20.6 µM

COc1ccc(CCNC(=O)c2ccc(=O)[nH]n2)cc1OC
inactive: activity change, negative = inhibition [1] -1.15% | activity change, negative = inhibition [2] -8.89% | activity, negative = inhibition [3] 3.06% | Potency [4] > 20.6 µM

CCCCN(C(=O)CCC(=O)O)C1CC(=O)N(c2ccc(OCCC)cc2)C1=O (stereo not drawn)
inactive: activity change, negative = inhibition [1] 0.952% | activity change, negative = inhibition [2] -3.79% | activity, negative = inhibition [3] 5.12% | Potency [4] > 20.6 µM

Cc1nnc(SCC(=O)N2CCC(C(N)=O)CC2)s1
inactive: activity change, negative = inhibition [1] 4.41% | activity change, negative = inhibition [2] 5.46% | activity, negative = inhibition [3] 7.13% | Potency [4] > 20.6 µM

Nc1[nH]nc2nc(NCc3ccccc3)c3c(c12)CCN(Cc1ccccc1)C3
inactive: activity change, negative = inhibition [1] -11.4% | activity change, negative = inhibition [2] 0.244% | activity, negative = inhibition [3] 6.86% | Potency [4] > 20.6 µM

Cc1[nH]nc2cn[nH]c12
inactive: activity change, negative = inhibition [1] -10.4% | activity change, negative = inhibition [2] 6.17% | activity, negative = inhibition [3] 4.46% | Potency [4] > 20.6 µM

Cc1ccc(S(=O)(=O)NC(=O)Nc2ncc3c(n2)CC(c2ccco2)CC3=O)cc1 (stereo not drawn)
inactive: activity change, negative = inhibition [1] -9.62% | activity change, negative = inhibition [2] 7.22% | activity, negative = inhibition [3] -2.33% | Potency [4] > 20.6 µM

Cc1ccccc1NC(=O)NCCc1nc2ccccc2[nH]1
inactive: activity change, negative = inhibition [1] -3.68% | activity change, negative = inhibition [2] -10.3% | activity, negative = inhibition [3] -7.53% | Potency [4] > 20.6 µM

CCOC(=O)CNC(=O)CCCCCC(=O)NCC(=O)OCC
inactive: activity change, negative = inhibition [1] 7.11% | activity change, negative = inhibition [2] 1.76% | activity, negative = inhibition [3] 7.81% | Potency [4] > 20.6 µM

O=C(O)CC(SCc1ccc(C(=O)O)o1)C(=O)O (stereo not drawn)
inactive: activity change, negative = inhibition [1] 7.18% | activity change, negative = inhibition [2] -1.8% | activity, negative = inhibition [3] 0.837% | Potency [4] > 20.6 µM

CCCCc1nc(NCCN2CCOCC2)c(C#N)c2c1COC(C)(C)C2
inactive: activity change, negative = inhibition [1] -15.7% | activity change, negative = inhibition [2] 13.3% | activity, negative = inhibition [3] 1.05% | Potency [4] > 20.6 µM

Nc1ccc2c3c(cccc13)CC2
inactive: activity change, negative = inhibition [1] 0.829% | activity change, negative = inhibition [2] 11.5% | activity, negative = inhibition [3] 7.79%
active: Potency [4] 3.98 µM

O=C(NCc1ccco1)c1ccc(=O)[nH]n1
inactive: activity change, negative = inhibition [1] -6.2% | activity change, negative = inhibition [2] -1.91% | activity, negative = inhibition [3] -5.82% | Potency [4] > 20.6 µM

CCCC1CC(=O)OC1(C)C(=O)CSc1n[nH]c(-c2ccccc2)n1 (stereo not drawn)
inactive: activity change, negative = inhibition [1] -6.44% | activity change, negative = inhibition [2] 8.59% | activity, negative = inhibition [3] -7.88% | Potency [4] > 20.6 µM

COc1ccc(-n2ncc3c(N4CCC(C(N)=O)CC4)ncnc32)cc1
inactive: activity change, negative = inhibition [1] -0.0678% | activity change, negative = inhibition [2] 6% | activity, negative = inhibition [3] -1.03% | Potency [4] > 20.6 µM

CCOc1nnnc2c1sc1nc(N3CCOCC3)c3c(c12)CC(C)(C)OC3
inactive: activity change, negative = inhibition [1] -7.69% | activity change, negative = inhibition [2] -17.4% | activity, negative = inhibition [3] -9.58% | Potency [4] > 20.6 µM

CCN(CC)C(=O)CN(C#N)c1nc(NC(C)C)nc(NC(C)C)n1
inactive: activity change, negative = inhibition [1] 4.86% | activity change, negative = inhibition [2] -0.753% | activity, negative = inhibition [3] 8.05% | Potency [4] > 20.6 µM

CCCc1nc2n[nH]c(N)c2c2c1COC(C)(C)C2
inactive: activity change, negative = inhibition [1] 2.75% | activity change, negative = inhibition [2] -0.018% | activity, negative = inhibition [3] 2.38% | Potency [4] > 20.6 µM

CCOC(=O)c1c(C)cccc1OCC(N)=O
inactive: activity change, negative = inhibition [1] -9.84% | activity change, negative = inhibition [2] 0.392% | activity, negative = inhibition [3] -2.4% | Potency [4] > 20.6 µM

COc1ccccc1C1/C(=C(/O)c2cnn(-c3ccccc3)c2C)C(=O)C(=O)N1CCN(C)C (stereo not drawn)
inactive: activity change, negative = inhibition [1] -7.05% | activity change, negative = inhibition [2] 1.4% | activity, negative = inhibition [3] 2.75% | Potency [4] > 20.6 µM

NC(=O)C1CCN(C2OC(=O)c3ccccc32)CC1 (stereo not drawn)
inactive: activity change, negative = inhibition [1] 2.97% | activity change, negative = inhibition [2] 1.22% | activity, negative = inhibition [3] 10.3% | Potency [4] > 20.6 µM

COCCN(CCOC)C(=O)C12CCC(C)(C(=O)C1)C2(C)C (stereo not drawn)
inactive: activity change, negative = inhibition [1] 9.52% | activity change, negative = inhibition [2] 8.02% | activity, negative = inhibition [3] 3.59% | Potency [4] > 20.6 µM

CCc1cccc(C)c1N(C(=O)Cn1c(=O)[nH]c2ccccc21)C(C)COC (stereo not drawn)
inactive: activity change, negative = inhibition [1] -2.33% | activity change, negative = inhibition [2] 17.7% | activity, negative = inhibition [3] -1.06% | Potency [4] > 20.6 µM

CCCCC(CCC(=O)Nc1ccc(C(=O)OCC)cc1)C(=O)O (stereo not drawn)
inactive: activity change, negative = inhibition [1] -10.4% | activity change, negative = inhibition [2] 8.16% | activity, negative = inhibition [3] 3.27% | Potency [4] > 20.6 µM

Cc1ccc(N2C(=O)[C@@H]3[C@H](C2=O)C2CCCN2[C@@H]3C(=O)c2ccccc2)cc1 (stereo partly drawn)
inactive: activity change, negative = inhibition [1] -15.8% | activity change, negative = inhibition [2] 9.36% | activity, negative = inhibition [3] -3.84% | Potency [4] > 20.6 µM

COc1cccc(Cn2c(OCC3CCCO3)nc3c2c(=O)n(C)c(=O)n3C)c1 (stereo not drawn)
inactive: activity change, negative = inhibition [1] -4.44% | activity change, negative = inhibition [2] -8.17% | activity, negative = inhibition [3] -4.79% | Potency [4] > 20.6 µM

COc1ccc(C2=CC(c3cccc(OC)c3)n3nnnc3N2)cc1 (stereo not drawn)
inactive: activity change, negative = inhibition [1] -24.4% | activity change, negative = inhibition [2] 1.4% | activity, negative = inhibition [3] -2.84% | Potency [4] > 20.6 µM
